Assay [1] in a line: NCI Yeast Anticancer Drug Screen. Data for the rad50 strain (AID 155).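 Also: 0% = growth of vehicle-only cultures of the same strain.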 The conditions noted are these: S. cerevisiae rad50 strain growth inhibition, hits give high values. The essentials:
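Compounds were tested on a yeast strain with an engineered DNA damage repair alteration; the reported value is growth inhibition normalised to vehicle treatment.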

The nature of assay [2]: NCI Yeast Anticancer Drug Screen. Data for the sgs1 mgt1 strain (AID 161).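 Also: 0% = growth of cultures given vehicle only.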 Conditions: S. cerevisiae sgs1 mgt1 strain, hits give high values. The essentials:
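Compounds are added to genetically altered yeast, and growth is compared with cultures given vehicle alone to give percent inhibition.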

A short description of assay [3]: NCI Yeast Anticancer Drug Screen. Data for the cln2 rad14 strain (AID 165).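 Also: 0% = growth equal to vehicle treated cultures.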 The conditions noted are these: S. cerevisiae cln2 rad14 strain, hits give high values. An outline of the steps:
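Strain: cln2 rad14 yeast, altered in cell cycle control and DNA damage repair. Read-out: growth inhibition vs vehicle.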

Assay [4] is described as follows: NCI Yeast Anticancer Drug Screen. Data for the bub3 strain (AID 167). Conditions: S. cerevisiae bub3 mutant strain, hits give high values. The essentials: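 Growth of a checkpoint-deficient yeast mutant is measured after compound exposure. Values represent inhibition relative to vehicle.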
Assay [5] in a line: NCI Yeast Anticancer Drug Screen. Data for the mlh1 rad18 strain (AID 175). Conditions: S. cerevisiae mlh1 rad18 strain growth inhibition, hits give high values. An outline of the steps: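 A repair-deficient yeast strain is exposed to test compound, and growth is scored relative to vehicle-treated controls.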
Assay [6] in a line: NCI Yeast Anticancer Drug Screen. Data for the mec2-1 strain (AID 157). The conditions noted are these: S. cerevisiae mec2-1 strain, hits give high values. The essentials:
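Compounds were applied to mec2-1 yeast cells. Their growth was then compared with that of vehicle-treated cultures to give growth inhibition.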

The mark [7] stands for this setting: at 5.0 µM (retest, dose inferred, filed as 0.5).
Where [8] appears, read: at 50.0 µM (retest, dose inferred, filed as 5.0).

Compounds without any hit were thinned out: in the full panel of roughly 79,000, 15% have a hit. Unmarked numbers belong to inactive results. The source made the active and inactive calls. Rule as the data show it: active = growth inhibition above about 70%; inactive = the rest.

Consider `O=P(Oc1ccccc1)(Oc1ccccc1)Oc1ccccc1Cl`, for which the growth inhibition in assay [1] (setting [7]) is 5%; in assay [1] (setting [8]), 0%; in assay [1] (at 50.0 µM), 29.4%; in assay [2] (setting [7]), -4%; in assay [2] (setting [8]), 4%; in assay [2] (at 50.0 µM), 13.6%. Moreover, the growth inhibition is 0% in assay [3] (setting [7]); -14% in assay [3] (setting [8]); -6.1% in assay [3] (at 50.0 µM); 2% in assay [4] (setting [7]); 28% in assay [4] (setting [8]); 66.5% in assay [4] (at 50.0 µM). Besides, the growth inhibition was -13% in assay [5] (setting [7]), -3% in assay [5] (setting [8]) and 51.6% in assay [5] (at 50.0 µM).

Take `N#CC(C#N)=Cc1c(O)ccc2ccccc12`: the growth inhibition in assay [1] (setting [7]) is 15%; in assay [1] (setting [8]) it was 76% (active); in assay [1] (at 50.0 µM), 78.5% (active); in assay [6] (setting [7]) it was -2%; in assay [6] (setting [8]), 45%; in assay [6] (at 50.0 µM) it was 51.3%. Besides, the growth inhibition was 18% in assay [3] (setting [7]); 48% in assay [3] (setting [8]); 61.2% in assay [3] (at 50.0 µM); 19% in assay [5] (setting [7]); 81% (active) in assay [5] (setting [8]); 81.5% (active) in assay [5] (at 50.0 µM).

As to `O=[n+]1c2ccccc2n([O-])c2ccccc21`, the growth inhibition was 93% (active) in assay [1] (setting [7]); 98% (active) in assay [1] (setting [8]); 22% in assay [6] (setting [7]); 99% (active) in assay [6] (setting [8]); 61% in assay [2] (setting [7]); 99% (active) in assay [2] (setting [8]). Also, the growth inhibition in assay [3] (setting [7]) is 18%; in assay [3] (setting [8]) it was 98% (active); in assay [4] (setting [7]) it was 0%; in assay [4] (setting [8]) it was 99% (active); in assay [5] (setting [7]), 79% (active); in assay [5] (setting [8]) it was 98% (active).

Take `C[C@]12Cc3cn4ncnc4nc3CC1CC[C@@H]1[C@@H]2CC[C@]2(C)C(O)CC[C@@H]12` (some centres undefined): the growth inhibition in assay [1] (setting [7]) is 21%; in assay [1] (setting [8]), 97% (active); in assay [1] (at 50.0 µM), 97.5% (active); in assay [2] (setting [7]) it was 60%; in assay [2] (setting [8]), 99% (active); in assay [2] (at 50.0 µM) it was 98% (active). For the same compound, the growth inhibition in assay [3] (setting [7]) was 25%; in assay [3] (setting [8]) it was 91% (active); in assay [3] (at 50.0 µM) it was 78.7% (active); in assay [4] (setting [7]) it was 24%; in assay [4] (setting [8]) it was 97% (active); in assay [4] (at 50.0 µM), 97% (active). For the same compound, the growth inhibition in assay [5] (setting [7]) was 48%; in assay [5] (setting [8]) it was 98% (active); in assay [5] (at 50.0 µM) it was 98.6% (active).

Turning to `O=C(CBr)OCC(O)CCl` (centres undefined), the growth inhibition in assay [1] (setting [7]) is 92% (active); in assay [1] (setting [8]), 99% (active); in assay [6] (setting [7]), 70% (active); in assay [6] (setting [8]) it was 100% (active); in assay [2] (setting [7]), 96% (active); in assay [2] (setting [8]), 100% (active). Moreover, the growth inhibition in assay [3] (setting [7]) was 49%; in assay [3] (setting [8]), 99% (active); in assay [4] (setting [7]), 79% (active); in assay [4] (setting [8]), 100% (active); in assay [5] (setting [7]) it was 47%; in assay [5] (setting [8]), 99% (active).

On to `O=[N+]([O-])c1cccc([N+](=O)[O-])c1Cl`, for which the growth inhibition in assay [1] (setting [7]) was 58%; in assay [1] (setting [8]) it was 96% (active); in assay [6] (setting [7]), 22%; in assay [6] (setting [8]) it was 96% (active); in assay [2] (setting [7]), 13%; in assay [2] (setting [8]), 88% (active). In addition, the growth inhibition in assay [3] (setting [7]) is 8%; in assay [3] (setting [8]), 12%; in assay [4] (setting [7]), -12%; in assay [4] (setting [8]), 33%; in assay [5] (setting [7]), 7%; in assay [5] (setting [8]), 46%.

In the case of `O=C(O)c1ccc([Se][Se]c2ccc(C(=O)O)cc2)cc1`, the growth inhibition is 63% in assay [1] (setting [7]); 97% (active) in assay [1] (setting [8]); 89.9% (active) in assay [1] (at 50.0 µM); 39% in assay [6] (setting [7]); 98% (active) in assay [6] (setting [8]); 92.8% (active) in assay [6] (at 50.0 µM). Further, the growth inhibition in assay [3] (setting [7]) was 33%; in assay [3] (setting [8]), 94% (active); in assay [3] (at 50.0 µM), 91.5% (active); in assay [4] (setting [7]), 41%; in assay [4] (setting [8]), 99% (active); in assay [4] (at 50.0 µM) it was 91.2% (active). Moreover, the growth inhibition in assay [5] (setting [7]) was 67%; in assay [5] (setting [8]) it was 97% (active); in assay [5] (at 50.0 µM) it was 91.1% (active).

As to `COc1ccc(/C=C/[N+](=O)[O-])cc1`, the growth inhibition in assay [1] (setting [7]) was 71% (active); in assay [1] (setting [8]), 99% (active); in assay [6] (setting [7]) it was 27%; in assay [6] (setting [8]), 100% (active); in assay [2] (setting [7]), 65%; in assay [2] (setting [8]), 100% (active). In addition, the growth inhibition in assay [3] (setting [7]) was 11%; in assay [3] (setting [8]) it was 99% (active); in assay [4] (setting [7]) it was 14%; in assay [4] (setting [8]) it was 99% (active); in assay [5] (setting [7]), -11%; in assay [5] (setting [8]) it was 99% (active).

For `[Hg][c]1ccccc1`, the growth inhibition was 99% (active) in assay [1] (setting [7]); 94% (active) in assay [1] (setting [8]); 99.5% (active) in assay [1] (at 50.0 µM); 100% (active) in assay [2] (setting [7]); 52% in assay [2] (setting [8]); 99.5% (active) in assay [2] (at 50.0 µM). The growth inhibition is 99% (active) in assay [3] (setting [7]); 27% in assay [3] (setting [8]); 98.3% (active) in assay [3] (at 50.0 µM); 100% (active) in assay [4] (setting [7]); -2% in assay [4] (setting [8]); 99.6% (active) in assay [4] (at 50.0 µM). In addition, the growth inhibition is 99% (active) in assay [5] (setting [7]), 53% in assay [5] (setting [8]) and 99.3% (active) in assay [5] (at 50.0 µM).

On to `O=C(CF)CCl`, for which the growth inhibition was 89% (active) in assay [1] (setting [7]); 98% (active) in assay [1] (setting [8]); 25% in assay [6] (setting [7]); 99% (active) in assay [6] (setting [8]); 88% (active) in assay [2] (setting [7]); 65% in assay [2] (setting [8]). In addition, the growth inhibition in assay [3] (setting [7]) was 79% (active); in assay [3] (setting [8]), 99% (active); in assay [4] (setting [7]), 32%; in assay [4] (setting [8]), 99% (active); in assay [5] (setting [7]) it was 69%; in assay [5] (setting [8]), 98% (active).

`C1CC[N-]CC1.C1CC[N-]CC1.N#C[S-].N#C[S-].[Cd]`: the growth inhibition in assay [1] (setting [7]) is 33%; in assay [1] (setting [8]) it was 86% (active); in assay [6] (setting [7]) it was 18%; in assay [6] (setting [8]) it was 69%; in assay [2] (setting [7]), 15%; in assay [2] (setting [8]), 81% (active). The growth inhibition was 11% in assay [3] (setting [7]); 57% in assay [3] (setting [8]); 10% in assay [4] (setting [7]); 73% (active) in assay [4] (setting [8]); -4% in assay [5] (setting [7]); 66% in assay [5] (setting [8]).

On to `CCC(=O)O.[Ag]`, for which the growth inhibition in assay [1] (setting [7]) was 98% (active); in assay [1] (setting [8]), 98% (active); in assay [1] (at 50.0 µM), 91.2% (active); in assay [2] (setting [7]), 99% (active); in assay [2] (setting [8]), 98% (active); in assay [2] (at 50.0 µM), 91.6% (active). The growth inhibition is 98% (active) in assay [3] (setting [7]); 97% (active) in assay [3] (setting [8]); 90.3% (active) in assay [3] (at 50.0 µM); 99% (active) in assay [4] (setting [7]); 97% (active) in assay [4] (setting [8]); 91% (active) in assay [4] (at 50.0 µM). Further, the growth inhibition in assay [5] (setting [7]) was 99% (active); in assay [5] (setting [8]) it was 97% (active); in assay [5] (at 50.0 µM), 90.3% (active).

Source of the values: PubChem BioAssay (NCI).
